Active and inactive are the calls of the source. Unless noted, the rule behind the calls is not given here.
Tests used:
[1] = compounds binding Alexa647 anti-His antibody – biochemical, small-molecule microarray, 635 nm fluorescence, artefact control for SMM control protein annotation, primary screen (AID 1128); settings: higher = more signal;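 note: score merges feature fluorescence with signal-to-noise for each printed compound spot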
[2] = tested on: Human papillomavirus type 1a E7 protein (residues 1-88); assay: HPV1a E7 small-molecule binders, primary screen, biochemical, small-molecule microarray, residues 1-88, 635 nm (AID 1129); settings: small-molecule microarray binding, fluorescence 635 nm; higher = more signal
[3] = target: Focal adhesion kinase 1 (Homo sapiens) (UniProt Q05397); assay: PTK2 protein binding on printed compound slides – biochemical, small-molecule microarray, 635/667 nm fluorescence, BSA, DTT, primary screen (AID 1130); settings: 635 nm fluorescence, higher = more signal;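 note: composite of spot emission at 667 nm and signal to noise over triplicate slides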
Focal adhesion kinase 1 (Homo sapiens), sequence (Q05397 whole entry, looked up): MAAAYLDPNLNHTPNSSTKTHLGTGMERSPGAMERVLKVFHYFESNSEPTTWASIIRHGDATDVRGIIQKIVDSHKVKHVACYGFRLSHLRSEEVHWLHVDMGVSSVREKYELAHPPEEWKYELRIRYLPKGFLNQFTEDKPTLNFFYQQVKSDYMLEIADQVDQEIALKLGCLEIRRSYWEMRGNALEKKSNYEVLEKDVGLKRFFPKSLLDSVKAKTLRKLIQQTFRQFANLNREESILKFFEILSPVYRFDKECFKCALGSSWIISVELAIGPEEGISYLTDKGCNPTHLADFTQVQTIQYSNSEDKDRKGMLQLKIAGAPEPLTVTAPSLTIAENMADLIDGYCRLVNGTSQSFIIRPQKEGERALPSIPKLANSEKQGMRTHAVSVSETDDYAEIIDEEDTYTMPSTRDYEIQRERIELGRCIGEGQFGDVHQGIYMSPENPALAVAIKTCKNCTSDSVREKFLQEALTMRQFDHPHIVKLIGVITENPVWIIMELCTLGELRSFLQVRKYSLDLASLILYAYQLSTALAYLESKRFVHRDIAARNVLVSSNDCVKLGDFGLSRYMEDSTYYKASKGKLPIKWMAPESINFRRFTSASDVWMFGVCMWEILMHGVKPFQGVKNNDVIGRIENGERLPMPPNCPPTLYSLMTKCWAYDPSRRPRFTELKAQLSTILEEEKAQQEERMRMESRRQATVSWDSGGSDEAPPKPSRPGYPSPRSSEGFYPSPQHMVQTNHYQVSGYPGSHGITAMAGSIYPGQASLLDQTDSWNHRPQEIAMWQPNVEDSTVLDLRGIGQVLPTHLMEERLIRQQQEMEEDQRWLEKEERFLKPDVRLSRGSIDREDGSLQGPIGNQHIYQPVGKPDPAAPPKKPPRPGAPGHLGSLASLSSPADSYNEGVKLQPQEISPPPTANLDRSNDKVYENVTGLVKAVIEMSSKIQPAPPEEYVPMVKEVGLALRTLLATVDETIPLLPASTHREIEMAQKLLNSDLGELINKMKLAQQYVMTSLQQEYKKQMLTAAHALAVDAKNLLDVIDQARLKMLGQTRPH

[4] = tested on: Fibrinogen (Alexa647-labelled); assay: Alexa647-fibrinogen binding to printed small molecules – biochemical, small-molecule microarray, 635/667 nm fluorescence, artefact control for SMM control-protein annotation, profiling panel (AID 1131); settings: fibrinogen-A647 binding fluorescence, higher = more signal;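 note: z-score merges 667 nm fluorescence with per-spot signal-to-noise over triplicate slides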
[5] = target: Follistatin (Homo sapiens) (UniProt P19883); assay: FST protein binding to printed compounds – biochemical, small-molecule microarray, 635/667 nm fluorescence, primary screen (AID 1132); settings: 635 nm fluorescence, higher = more signal
Follistatin (Homo sapiens), sequence (P19883 whole entry, looked up): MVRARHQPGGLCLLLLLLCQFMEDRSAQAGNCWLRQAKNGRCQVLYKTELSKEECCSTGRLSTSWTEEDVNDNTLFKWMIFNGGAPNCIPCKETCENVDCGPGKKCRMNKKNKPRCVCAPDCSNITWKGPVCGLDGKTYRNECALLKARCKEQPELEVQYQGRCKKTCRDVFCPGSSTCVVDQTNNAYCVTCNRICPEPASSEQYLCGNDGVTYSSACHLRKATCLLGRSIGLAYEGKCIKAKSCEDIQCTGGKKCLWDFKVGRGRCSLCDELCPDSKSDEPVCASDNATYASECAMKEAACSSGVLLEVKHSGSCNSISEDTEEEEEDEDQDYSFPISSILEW

[6] = target: Fibroblast growth factor 2 (Homo sapiens) (UniProt P09038); assay: basic fibroblast growth factor binding to printed compounds – biochemical, small-molecule microarray, 635/667 nm fluorescence, primary screen (AID 1133); settings: FGF2, fluorescence 635/667, higher = more signal
Fibroblast growth factor 2 (Homo sapiens), sequence (P09038 whole entry, looked up): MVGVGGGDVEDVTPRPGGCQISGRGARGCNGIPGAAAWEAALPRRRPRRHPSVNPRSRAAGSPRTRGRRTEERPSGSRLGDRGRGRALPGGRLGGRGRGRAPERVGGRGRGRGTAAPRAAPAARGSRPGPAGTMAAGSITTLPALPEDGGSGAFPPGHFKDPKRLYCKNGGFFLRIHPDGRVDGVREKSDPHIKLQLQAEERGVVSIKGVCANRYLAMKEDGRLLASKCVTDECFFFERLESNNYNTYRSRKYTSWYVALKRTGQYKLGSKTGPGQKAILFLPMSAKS

[7] = JC-1 mitochondrial potential readout, lung cancer cells – cell-based, A549, JC-1 fluorescence, basal, 24 h, 100 nL, profiling panel (AID 1138); settings: higher = more signal;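 note: A549 lung adenocarcinoma cells under basal conditions with no added stimulus; test concentration not given here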
Lefty1 = Lefty1 protein binding to printed compounds – biochemical, small-molecule microarray, 635/667 nm fluorescence, primary screen (AID 1139); settings: fluorescence 635/667, higher = more signal
[8] = tested on: wheat germ agglutinin (Triticum aestivum), Alexa647-labelled; assay: Alexa647-WGA lectin binding to printed small molecules – biochemical, small-molecule microarray, 635/667 nm fluorescence, artefact control for SMM control-protein annotation, profiling panel (AID 1140); settings: WGA-A647 binding, 635 nm fluorescence, higher = more signal;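 note: score merges 667 nm feature emission with signal to noise over triplicate slides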
[9] = target: Luciferin 4-monooxygenase (Photinus pyralis) (UniProt P08659); assay: inhibition of purified Photinus pyralis luciferase – biochemical, luminescence, purified enzyme, 2006 set, primary screen (AID 1141); settings: purified firefly luciferase, SteadyGlo luminescence, 30 min; higher = more signal, called active from +8 up or from −8 down;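 note: cell-free assay with purified firefly luciferase at 100 ng per well in PBS; test concentration not given here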
Luciferin 4-monooxygenase (Photinus pyralis), sequence (P08659 whole entry, looked up): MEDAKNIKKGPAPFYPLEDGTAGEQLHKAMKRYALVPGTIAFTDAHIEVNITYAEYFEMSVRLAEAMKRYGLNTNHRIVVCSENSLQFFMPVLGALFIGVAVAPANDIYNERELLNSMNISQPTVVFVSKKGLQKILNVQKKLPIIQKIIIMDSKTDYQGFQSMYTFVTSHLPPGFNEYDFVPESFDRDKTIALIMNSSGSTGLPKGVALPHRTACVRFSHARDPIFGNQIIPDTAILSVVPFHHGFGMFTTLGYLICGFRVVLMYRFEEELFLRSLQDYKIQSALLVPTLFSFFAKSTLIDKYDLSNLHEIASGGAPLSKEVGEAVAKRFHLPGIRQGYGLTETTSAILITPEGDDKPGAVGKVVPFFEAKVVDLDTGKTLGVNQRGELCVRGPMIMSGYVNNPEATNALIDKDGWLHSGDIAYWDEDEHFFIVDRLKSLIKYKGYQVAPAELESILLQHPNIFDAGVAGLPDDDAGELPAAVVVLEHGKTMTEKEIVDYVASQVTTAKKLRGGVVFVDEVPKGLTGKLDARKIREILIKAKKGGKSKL

[10] = tested on: Wnt5a (protein binding on small-molecule microarray); assay: small molecules binding Wnt5a protein – biophysical, small-molecule microarray, 635/667 nm fluorescence, primary screen (AID 1142); settings: 635 nm fluorescence, higher = more signal;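 note: fluorescence read at 667 nm with signal to noise per printed feature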
[11] = ATP-based viability of Huh7 replicon cells – cell-based, CellTiter-Glo luminescence, basal, 48 h, cytotoxicity control for HCV replication inhibitor project, primary screen (AID 1143); settings: higher = more signal, called active from +8 up or from −8 down;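 note: Huh7 hepatoma cells carrying a hepatitis C replication reporter with no stimulus; test concentration not given here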
[12] = Pseudomonas biofilm growth suppression – PAO1 strain, BacTiter-Glo luminescence, LB-PBS, primary screen (AID 1144); settings: P. aeruginosa PAO1 biofilm, 12 h, higher = more signal
[13] = basal CRE-LacZ reporter activity in PC12 – cell-based, unstimulated, primary screen (AID 1145); settings: no forskolin, luminescence, 4.5 h, higher = more signal, called active from +8 up or from −8 down
[14] = forskolin-driven CRE-LacZ activity in PC12 – cell-based, CRE-LacZ reporter, forskolin-stimulated, primary screen (AID 1146); settings: luminescence, 4.5 h, higher = more signal, called active from +8 up or from −8 down;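 note: PC12 cells with 6xCRE LacZ reporter stimulated by forskolin 10 µM; beta-galactosidase reporter signal reflecting CREB driven transcription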
[15] = target: Streptavidin (Streptomyces avidinii) (UniProt P22629); assay: compounds binding control protein streptavidin – biophysical, small-molecule microarray, 635/667 nm fluorescence, artefact control for SMM compound annotation, primary screen (AID 1147); settings: higher = more signal;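 note: signal reflects streptavidin binding to arrayed compounds as a control protein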
Streptavidin (Streptomyces avidinii), sequence (P22629 whole entry, looked up): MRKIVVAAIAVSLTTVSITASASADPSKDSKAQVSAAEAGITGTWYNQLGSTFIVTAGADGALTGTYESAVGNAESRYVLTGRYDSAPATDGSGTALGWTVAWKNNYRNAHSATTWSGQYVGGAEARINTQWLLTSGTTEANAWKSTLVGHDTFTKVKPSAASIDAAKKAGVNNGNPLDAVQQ

[16] = probe aInhba binding on compound microarray – biochemical, small-molecule microarray, 635/667 nm fluorescence, primary screen (AID 1148); settings: higher = more signal;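 note: score merges 667nm spot fluorescence with signal-to-noise for antibody binding to printed compounds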
Torsin-1A (Homo sapiens) [17] = target: Torsin-1A (Homo sapiens) (UniProt O14656); assay: TOR1A wild-type binding on microarray – cell lysate, small-molecule microarray, lysate, 635/667 nm, primary screen (AID 1149); settings: COS7 hTOR1A-WT lysate, 635 nm fluorescence, higher = more signal
Torsin-1A (Homo sapiens), sequence (O14656 whole entry, looked up): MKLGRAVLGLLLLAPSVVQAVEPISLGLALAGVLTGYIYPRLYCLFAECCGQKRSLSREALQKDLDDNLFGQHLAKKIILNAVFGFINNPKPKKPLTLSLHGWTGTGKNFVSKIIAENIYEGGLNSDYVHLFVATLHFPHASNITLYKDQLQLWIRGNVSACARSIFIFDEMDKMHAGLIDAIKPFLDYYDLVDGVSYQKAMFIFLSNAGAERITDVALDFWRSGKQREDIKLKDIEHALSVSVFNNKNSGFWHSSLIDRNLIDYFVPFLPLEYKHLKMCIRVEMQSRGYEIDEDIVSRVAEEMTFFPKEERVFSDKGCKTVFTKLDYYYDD

Torsin-1A (Homo sapiens) [18] = target: Torsin-1A (Homo sapiens) (UniProt O14656); assay: torsin A mutant lysate binding on microarrays – cell lysate, small-molecule microarray, COS7 lysate, 635/667 nm fluorescence, primary screen (AID 1150); settings: COS7 hTOR1A mutant lysate, 635 nm fluorescence, higher = more signal;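 note: score pools 667 nm emission and signal to noise measuring lysate protein binding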
[19] = tested on: Sonic hedgehog protein (Shh); assay: Sonic hedgehog microarray binding compounds – biochemical, small-molecule microarray, 635/667 nm fluorescence, primary screen (AID 1151); settings: 635 nm fluorescence, higher = more signal;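 note: Shh protein binding to compounds spotted on small-molecule microarray slides; score combines spot fluorescence intensity with signal-to-noise across triplicate slides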

Row | Compound | composite z-score [1] | composite z-score [2] | composite z-score [3] | composite z-score [4] | composite z-score [5] | composite z-score [6] | z-score [7] | composite z-score (Lefty1) | composite z-score [8] | z-score [9] | composite z-score [10] | z-score [11] | z-score [12] | z-score [13] | z-score [14] | composite z-score [15] | composite z-score [16] | composite z-score (Torsin-1A (Homo sapiens) [17]) | composite z-score (Torsin-1A (Homo sapiens) [18]) | composite z-score [19]
1 | CON=C(C)CCC(=O)OC[C@H]1O[C@H](C#Cc2ccccc2)C=C[C@@H]1Oc1ccc(C)cc1 | 0.377 | 0.54 | 0.122 | 0.354 | 0.398 | 0.344 | -0.656 | 0.569 | 0.279 | -3.61 (inactive) | 0.0488 | -1.85 (inactive) | -0.0775 (inactive) | 0.415 (inactive) | 1.24 (inactive) | 0.0457 | -0.016 | 0.552 | -0.0451 | 0.597
2 | CON=C(C)CCN1CCc2nc(-c3ccccc3)c(-c3ccccc3)cc2C1 | -0.634 | -0.545 | -0.414 | 0.838 | 0.944 | 0.344 | 2.9 | 0.686 | 0.801 | 0.326 (inactive) | -0.0635 | -4.2 (inactive) | -0.925 (inactive) | 2.22 (inactive) | -0.55 (inactive) | 1.33 | -0.05 | 0.254 | 0.007 | 0.872
3 | CON=C[C@@H](OC)[C@H](C)C=CCC(=O)OC | 1.66 | 0.158 | -0.069 | -1.5 | 0.0902 | 0.0231 | -0.223 | 0.0713 | -0.115 | -0.982 (inactive) | -0.115 | -0.569 (inactive) | 0.157 (inactive) | 0.257 (inactive) | 0.034 (inactive) | -0.0172 | -0.0762 | 0.752 | -0.0215 | 0.183
4 | COc1ccc(COC(=O)NN=C2C[C@@H](O)[C@@H](O)[C@@H]3[C@@H]4C(=O)N(C[C@@H]5CCCO5)C(=O)[C@@H]4CC[C@@H]23)cc1 | 0.365 | 0.275 | -0.2 | 0.953 | 0.0253 | 0.104 | 0.883 | 0.0359 | 0.627 | 0.181 (inactive) | 0.0073 | 0.0894 (inactive) | 1.2 (inactive) | 0.338 (inactive) | -0.959 (inactive) | 0.662 | -0.15 | 1.2 | 1 | 0.0407
5 | C[C@H]1CC[C@H]2C(=O)N[C@H](Cc3ccccc3)C(=O)N2[C@@H]1c1ccccc1 | -0.106 | -0.138 | 0.128 | -0.0797 | 0.187 | 0.831 | 0.514 | 0.426 | -0.112 | -0.854 (inactive) | 0.132 | 0.21 (inactive) | 0.108 (inactive) | -0.072 (inactive) | 0.901 (inactive) | 0.119 | -0.233 | 0.345 | 0.52 | 0.401

From PubChem BioAssay
